This passage reports growth results from PubChem BioAssay (NCI).

Test systems include NCI-H23 lung; NCI-H226 lung; NCI-H322M lung; HOP-62 NSCLC; NCI-H460 lung; HOP-92 NSCLC; NCI-H522 lung; A549/ATCC NSCLC; 786-0 renal; COLO 205 colon.
What all share (experiment): NCI-60 one-dose screen, 48 h (100 = growth as untreated, 0 = no growth, -100 = all killed)
Holding throughout (conditions): 10 µM unless noted

This is part of a sample that, as a whole, favours compounds with a hit. Of some 83,000 tested, about 20% had one in any assay.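 How to read the values: 0–100, growth inhibition (40 = 60% inhibited); 0, no net growth; -100 to 0, cell death (-40 = 40% of starting cells died; -100 = all dead).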 Unmarked numbers belong to inactive results. Activity calls are given as the source filed them. Rule for the calls: active = growth percent below 10; inactive = the rest.

As for `COCCn1cc(-c2csc(-c3cn(C)c4ccc(F)cc34)n2)c2cccnc21`, the growth with NCI-H23 lung was 76.3%; with NCI-H226 lung, 83%; in the experiment with NCI-H322M lung, 75.7%; in the experiment on HOP-62 NSCLC, 93.2%; in the experiment with NCI-H460 lung it was 51.6%; in the experiment on HOP-92 NSCLC, 64.7%. In addition, the growth in the experiment with NCI-H522 lung is 30.8%; in the experiment with A549/ATCC NSCLC, 60.6%; in the experiment with 786-0 renal, 62%; with COLO 205 colon, 61.6%.

On to `COc1ccccc1/C=C1\COc2ccc(O)cc2C1=O`, for which the growth with NCI-H23 lung was 101%; in the experiment with NCI-H226 lung, 102%; with NCI-H322M lung, 104%; in the experiment with HOP-62 NSCLC, 101%; with NCI-H460 lung, 93.3%; in the experiment on HOP-92 NSCLC, 103%. For the same compound, the growth with NCI-H522 lung is 24.6%; in the experiment on A549/ATCC NSCLC, 84.6%; in the experiment with 786-0 renal, 97.2%; in the experiment on COLO 205 colon it was 87.6%.

Take `O=C(/C=C/C12c3ccccc3C(c3ccccc31)C1C(=O)NC(=O)C12)c1ccncc1` (stereo not given): the growth with NCI-H23 lung is 23.2%; in the experiment on NCI-H226 lung it was 78.9%; in the experiment on NCI-H322M lung, 35.6%; in the experiment on HOP-62 NSCLC it was 4.78% (active); with NCI-H460 lung it was 24.9%; in the experiment on HOP-92 NSCLC, 23.6%. Besides, the growth was 28.5% with NCI-H522 lung, 86.1% in the experiment with A549/ATCC NSCLC, 20.6% in the experiment on 786-0 renal and 78.2% with COLO 205 colon.

For `C/C=C(\C)C(=O)N[C@H]1CC[C@]2(C)C3CC[C@@]4(C)C(CC[C@@H]4C(C)N(C)C)C3CCC2[C@H]1OC(C)=O` (stereo not given in full), the growth with NCI-H23 lung is -8.02% (active); in the experiment with NCI-H226 lung, -2.69% (active); in the experiment with NCI-H322M lung, -48.5% (active); in the experiment on HOP-62 NSCLC, -60% (active); in the experiment with NCI-H460 lung, -86.4% (active); with HOP-92 NSCLC, -49.4% (active). Also, the growth in the experiment with NCI-H522 lung is 6.83% (active); in the experiment on A549/ATCC NSCLC, -17.8% (active); in the experiment on 786-0 renal it was -88.8% (active); in the experiment on COLO 205 colon it was -90.7% (active).

Consider `COc1ccc(S(=O)(=O)Nc2cc(Sc3cccc4cccnc34)c(O)c3ccccc23)cc1`, for which the growth with NCI-H23 lung is 23.7%; with NCI-H226 lung, 41.2%; in the experiment with NCI-H322M lung, 29.9%; in the experiment with HOP-62 NSCLC it was 45.8%; with NCI-H460 lung, 4.45% (active); in the experiment on HOP-92 NSCLC, 38.9%. Besides, the growth in the experiment on NCI-H522 lung was -39% (active); in the experiment on A549/ATCC NSCLC it was 13.3%; in the experiment with 786-0 renal it was 28.5%; in the experiment with COLO 205 colon it was -60.2% (active).

As for `CC(=O)c1c(C)nc(SCC(=O)Nc2ccc(Cl)cc2)n1-c1ccc(Cl)cc1`, the growth in the experiment on NCI-H23 lung was 96.5%; in the experiment with NCI-H226 lung, 96%; in the experiment on NCI-H322M lung it was 94.9%; with HOP-62 NSCLC, 99%; in the experiment with NCI-H460 lung, 86.7%; in the experiment on HOP-92 NSCLC, 110%. Besides, the growth in the experiment on NCI-H522 lung is 72.3%; with A549/ATCC NSCLC, 86.7%; in the experiment with 786-0 renal, 102%; with COLO 205 colon it was 109%.

On to `C#Cc1cc(C(=O)Nc2ccc(CN3CCN(C)CC3)c(C(F)(F)F)c2)ccc1C`, for which the growth with NCI-H23 lung was 88.2%; in the experiment with NCI-H226 lung, 83.6%; in the experiment with NCI-H322M lung, 88.5%; with HOP-62 NSCLC, 88.5%; in the experiment with NCI-H460 lung it was 71.6%; in the experiment with HOP-92 NSCLC it was 58.5%. For the same compound, the growth is 96.1% with NCI-H522 lung, 70.8% with A549/ATCC NSCLC, 52.2% in the experiment with 786-0 renal and 56.3% in the experiment with COLO 205 colon.

In the case of `COc1ccc(C2Nc3nc(SC)nc(N)c3N=C3c4ccccc4CCC32)cc1` (stereo not given), the growth is 72.4% in the experiment on NCI-H23 lung; 107% in the experiment on NCI-H226 lung; 109% in the experiment on NCI-H322M lung; 102% in the experiment with HOP-62 NSCLC; 86.7% with NCI-H460 lung; 50.7% in the experiment on HOP-92 NSCLC. The growth in the experiment on NCI-H522 lung is 90.9%; in the experiment on A549/ATCC NSCLC it was 102%; with 786-0 renal, 93.6%; with COLO 205 colon, 112%.

Consider `C=C1C(=O)O[C@H]2[C@H]1CC/C(CNS(=O)(=O)c1ccc3ccccc3c1)=C\CC[C@@]1(C)O[C@@H]21`, for which the growth in the experiment on NCI-H23 lung was -3.15% (active); in the experiment with NCI-H226 lung, -25.4% (active); in the experiment with NCI-H322M lung, 92.1%; with HOP-62 NSCLC, 78.4%; in the experiment on NCI-H460 lung it was 91.7%; with HOP-92 NSCLC, -29.6% (active). In addition, the growth is -78.6% (active) in the experiment with NCI-H522 lung, 69% in the experiment with A549/ATCC NSCLC, -67% (active) in the experiment with 786-0 renal and -84.5% (active) in the experiment with COLO 205 colon.

Regarding `C=C(CNCCc1ccc(O)cc1)[C@@H]1CC[C@]2(CO)CC[C@]3(C)[C@H](CC[C@@H]4[C@@]5(C)CCC(NCCc6ccc(O)cc6)C(C)(C)[C@@H]5CC[C@]43C)[C@@H]12` (stereo not given in full), the growth in the experiment on NCI-H23 lung is -78.2% (active); in the experiment on NCI-H226 lung it was -61% (active); in the experiment on NCI-H322M lung, -90.6% (active); with HOP-62 NSCLC, -90.7% (active); in the experiment on NCI-H460 lung it was -79.4% (active); in the experiment with HOP-92 NSCLC it was -88.4% (active). For the same compound, the growth is -73.1% (active) in the experiment on NCI-H522 lung, -82.4% (active) with A549/ATCC NSCLC, -89.9% (active) with 786-0 renal and -91.1% (active) in the experiment with COLO 205 colon.

As for `CCCCCCCCCCCCCCCCCCOc1cccc(CC(=O)OCC[N+](CC)(CC)CC)c1`, the growth is 35.7% with NCI-H23 lung; 59.6% with NCI-H226 lung; 77.7% in the experiment with NCI-H322M lung; 69.1% in the experiment with HOP-62 NSCLC; 67% with NCI-H460 lung; 52.3% in the experiment with HOP-92 NSCLC. Further, the growth was 38.5% with NCI-H522 lung, 60% with A549/ATCC NSCLC, 58.5% in the experiment with 786-0 renal and 47% in the experiment on COLO 205 colon.

Turning to `O=C(Nc1ccc(F)cc1)c1cc2cc(Nc3nc(-c4ccccc4)nc4ccccc34)ccc2oc1=O`, the growth with NCI-H23 lung was 90.1%; in the experiment on NCI-H226 lung, 102%; in the experiment on NCI-H322M lung, 100%; in the experiment with HOP-62 NSCLC, 84.2%; in the experiment with NCI-H460 lung, 113%; in the experiment with HOP-92 NSCLC it was 103%. Further, the growth is 97.6% with NCI-H522 lung, 92.5% in the experiment on A549/ATCC NSCLC, 98.4% in the experiment on 786-0 renal and 123% in the experiment on COLO 205 colon.
